IL-1B inflam inh: qHTS for Inhibitors of Inflammasome Signaling: IL-1-beta AlphaLISA Primary Screen; THP-1 LPS/ATP IL-1B secretion, AlphaLISA, 16 h; hits give low values; activity change, % at 57.5 µM; 360,000 tested, 4.7% active; AID 743279, 2014; in the data active = activity change below about -50%; inconclusive = mostly about -30% to -49%; note: % is set by controls: 0 for no effect and ±100 for the full control effect
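THP-1 cells pretreated 1 hr with compounds (up to 57.5 uM final), then stimulated with LPS (250 ng/mL final) plus ATP (1.25 mM final); secreted IL-1B measured by AlphaLISA after 16 hr, decreased signal indicating inhibition.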
TDP1 cell CPT: qHTS for Inhibitors of human tyrosyl-DNA phosphodiesterase 1 (TDP1): qHTS in cells in presence of CPT | chicken DT40 Tdp1-/-;hTDP1 cells + 20 nM CPT, ATP luminescence, 48 h | Potency, µM (highest dose often 46.2 µM), inactives show at the top dose activity change, negative = growth inhibition, most hits filed as inhibitors | 420,000 tested, 12% active | AID 686979, 2013; note: potency is the fitted concentration of half-maximal effect; % is set by controls: 0 for no effect and ±100 for the full control effect; nearly all actives have a fitted effect of over 55% in size
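Cell growth measured by CellTiter-Glo luminescence after a minimum 48 h, 37 C compound exposure with 20 nM CPT in Tdp1-knockout DT40 cells stably expressing hTDP1, seeded 400/well; qHTS titration format.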
D3 ag: qHTS of D3 Dopamine Receptor Agonist: qHTS; D(3) dopamine receptor (Homo sapiens), P35462; D3R DiscoveRx beta-arrestin cells, luminescence, 90 min; max activation, %; 410,000 tested, 0.58% active; in the data active = max activation above about 30%; note: 0% is about no effect
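Agonist-mode cell screen: cells plated at 1500/well and incubated overnight at 37 °C, then exposed to library compounds for 90 min at 37 °C. Detection reagent was added for 30–60 min at room temperature, and luminescence was read.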
D3 antag: qHTS of D3 Dopamine Receptor Antagonist: qHTS; D(3) dopamine receptor (Homo sapiens), P35462; D3R cells, DiscoveRx beta-arrestin luminescence, antagonist mode; hits give low values; max response, negative = inhibition, %; 360,000 tested, 2.5% active; AID 652054, 2013; in the data active = max response below about -50%; inconclusive = no clear call, values can overlap the other calls; note: % is set by controls: 0 for no effect and ±100 for the full control effect
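Cells expressing the human receptor were seeded at 1500 cells/well, incubated overnight at 37 degrees C in 5% CO2, then exposed to library compounds with dopamine controls for 90 minutes at 37 degrees C before luminescent detection.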
TDP1 cell noCPT: qHTS for Inhibitors of human tyrosyl-DNA phosphodiesterase 1 (TDP1): qHTS in cells in absence of CPT; DT40 Tdp1-/- hTDP1 cells, no CPT, ATP luminescence, 48 h; AID 686978, 2013; Potency, µM (top dose mostly 46.2 µM), inactives show top-dose activity change, negative = growth inhibition, hits mostly inhibitors; 420,000 tested, 15% active; note: potency is the fitted concentration of half-maximal effect; % is set by controls: 0 for no effect and ±100 for the full control effect; nearly all actives have a fitted effect of over 55% in size
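Growth of hTDP1-complemented DT40 Tdp1-knockout cells is measured by ATP luminescence after at least 48 hr compound exposure at 37 °C, with DMSO substituting for the 20 nM CPT used in the parallel screen.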
ClpP mod: qHTS Assay for Activators of ClpP; ATP-dependent Clp protease proteolytic subunit (Bacillus subtilis (strain 168)), P80244; 340,000 tested, 1.9% active; Potency, µM (series often up to 57.5 µM), inactives show top-dose activity change, negative = active; purified B. subtilis ClpP, FRET peptide cleavage, 20 min; AID 651965, 2013; active = well fitted falling curve with a large enough effect; inconclusive = small, poorly fitted or top-dose-only effect; inactive = no such curve, though single readings can be large or run the other way; note: potency is the fitted concentration of half-maximal effect; the source files actives as falling curves though it sought activators and does not explain the sign; nearly all actives have a fitted effect of over 65% in size
Target sequence (P80244 whole entry, looked up): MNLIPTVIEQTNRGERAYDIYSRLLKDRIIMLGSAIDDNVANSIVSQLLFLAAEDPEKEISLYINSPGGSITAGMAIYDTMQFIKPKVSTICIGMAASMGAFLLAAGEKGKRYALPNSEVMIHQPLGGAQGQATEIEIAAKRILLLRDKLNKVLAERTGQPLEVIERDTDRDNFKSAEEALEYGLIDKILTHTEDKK
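ClpP 10 microg/mL final, pH 8 Tris/KCl buffer with BSA, glycerol, Tween-20; compound pinned in; FRET-FV substrate; RT 20 min; Ex320/Em430; ΔFRET vs ADEP 5.8 microM, DMSO, no enzyme.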
The depositor's hits bear a star; i = inactive; ? = inconclusive; nt = no result shown; [ ] = another dose, or the depositor's remark. Most compounds without a hit are left out; they make up all but 21% or so of the library. Unless noted, calls come from the whole dose curve; as a rule, active = well fitted inhibition curve with a large enough effect; inconclusive = small, poorly fitted or top-dose-only effect; inactive = flat fitted curve, though single readings scatter.

SMILES	IL-1B inflam inh	TDP1 cell CPT	D3 ag	D3 antag	TDP1 cell noCPT	ClpP mod
O=C(CCN1C(=O)/C(=C/c2ccccc2)SC1=S)Nc1ccccn1	11	-14%	-11	-18	-13%	-8%
CCC(=O)Nc1ccccc1-c1nc2ccccc2n(C(C)C(=O)Nc2cccc(Cl)c2C)c1=O (stereo not drawn)	nt	?	-4	nt	?	-3%
O=C(Nc1ccc(N2CCN(C(=O)c3ccc(Cl)cc3)CC2)cc1)c1cc2ccccc2o1	-1	?	18	-14	-19%	4%
Cc1ccc(-n2cc(CNCCCN3CCCC3=O)c(-c3ccc(F)cc3)n2)cc1	-68*	?	-13	6	18µM*	nt
Cc1ccc2oc3nc(C)c(C(=O)O)cc3c(=O)c2c1	-14	?	3	-8	?	28µM*
N#Cc1cnn(-c2ccccc2)c1N	-1	-14%	-8	-5	-6%	0%
COc1cc(/C=C2\CC/C(=C\c3cc(OC)c(OC)c(OC)c3)C2=O)cc(OC)c1OC	-60*	?	-8	-4	10µM*	nt
COc1ccc(CNc2nc(SCc3ccccc3Cl)nc3ccccc23)cc1	nt	?	9	nt	16µM*	0%
Cc1cc(Cl)n2ncc(-c3ccccc3)c2n1	-99*	?	-6	-12	29µM*	-4%
CCc1nc2cc(C(=O)N3CCC[C@H]3C(=O)OC)cc(NC(=O)c3ccccc3OC)c2n1C	nt	18%[9.04 µM]	nt	nt	-21%	nt
COC(=O)c1ccc(CO/N=C/c2ccc(OC)cc2)o1	-17	10%	-5	10	-10%	nt
Cn1c(SCC(=O)NCCc2ccccc2)ncc(C(=O)Nc2ccccc2)c1=O	-4	?	4	5	13µM*	-1%
Cc1ccc(-n2cc(CNCCc3ncc(C)[nH]3)c(-c3ccc(F)cc3)n2)cc1	-82*	16µM*	-15	-23	?	nt
NC(c1ccccc1)c1csc(Nc2ccc(C(=O)c3ccccc3)cc2)n1 (stereo not drawn)	?	?	1	0	18µM*	-6%
CCCN(C(=O)Cn1c(=O)oc2cc(Cl)ccc21)c1ccc(C(C)C)cc1	nt	21µM*	-16	nt	?	-2%
CS(=O)(=O)c1ccc2nc(NC(=O)CS(=O)(=O)c3ccc(Cl)cc3)sc2c1	nt	-23%	-6	nt	?	-7%
COc1ccc(-c2nc3c(c(SCC(=O)Nc4ccccc4F)n2)Cc2cc(C)ccc2O3)cc1	nt	0%	10	nt	-9%	0%
CC(C)(C)c1ccc(O)c(O)c1	-81*	34µM*	0	7	?	2%
CCCN1C(=O)NC2(O)C(=O)c3ccccc3C12O (stereo not drawn)	7	-1%	0	2	3%	1%
CC(=O)Nc1ccc(S(=O)(=O)N2CCN(c3nc(NC4CCCC4)c4ccccc4n3)CC2)cc1	-1	?	-5	12	?	28µM*
Fc1cccc(Cc2c(-c3ccccc3)nc3c(Cl)cc(C(F)(F)F)cn23)c1	11	?	62*	-22	?	-15%
Cc1cnc(SCc2ccccn2)nc1C1CCCN(C(=O)c2noc3c2CCCC3)C1 (stereo not drawn)	nt	10µM*	nt	nt	15µM*	nt
